Experimental data published in PMC7862700, “An all-to-all approach to the identification of sequence-specific readers for epigenetic DNA modifications on cytosine”.

Experiments:
Assay in all cases: DAPPL (digital affinity profiling via proximity ligation, sequencing); 10 mM Tris-HCl pH 7.5, 50 mM NaCl, 1 mM DTT, 4% glycerol, room temperature, 30 min; GST-TFs on glutathione beads, 16-mer random dsDNA library, 0.1% formaldehyde crosslink after washing; high values mean tight binding
FLI1 = target: T1, FLI1 (Homo sapiens, UniProt Q01543 1-452); settings: protein: recombinant; tags: N-terminal GST; dsDNA, one strand shown
T1 sequence: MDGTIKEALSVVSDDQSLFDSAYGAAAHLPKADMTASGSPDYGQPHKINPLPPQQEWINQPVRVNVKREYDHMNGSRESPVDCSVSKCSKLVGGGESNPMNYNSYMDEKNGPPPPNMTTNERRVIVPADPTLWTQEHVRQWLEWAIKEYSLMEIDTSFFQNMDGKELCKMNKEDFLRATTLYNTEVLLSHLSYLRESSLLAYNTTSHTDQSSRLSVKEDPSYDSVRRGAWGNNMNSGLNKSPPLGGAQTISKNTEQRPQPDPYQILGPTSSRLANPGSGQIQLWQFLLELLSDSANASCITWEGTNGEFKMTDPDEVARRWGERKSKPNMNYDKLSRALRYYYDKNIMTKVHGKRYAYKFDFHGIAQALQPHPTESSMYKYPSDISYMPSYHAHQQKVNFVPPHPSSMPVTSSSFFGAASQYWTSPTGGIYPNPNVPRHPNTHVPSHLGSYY
Summary of the method: (§1)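 The binding signal reported is, for every hexamer, its read frequency for a factor over its read frequency for the tag-only sample. Reads came from pools of yeast-expressed, GST-fused human transcription factors on glutathione beads, barcoded with DNA and mixed with that sample, which were incubated with 200 nmole of a random double-stranded 16-mer DNA library in Tris/NaCl/DTT/glycerol buffer at room temperature for 30 min. After washing, the pools were crosslinked with 0.1% formaldehyde, proximity-ligated with BsaI/T4 ligase for 1 h at 37 °C, PCR-amplified and sequenced on an Illumina NextSeq500.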

ELK1 = target: T2, ELK1 (Homo sapiens, UniProt P19419 1-428); settings: protein: recombinant; tags: N-terminal GST; dsDNA, one strand shown
T2 sequence: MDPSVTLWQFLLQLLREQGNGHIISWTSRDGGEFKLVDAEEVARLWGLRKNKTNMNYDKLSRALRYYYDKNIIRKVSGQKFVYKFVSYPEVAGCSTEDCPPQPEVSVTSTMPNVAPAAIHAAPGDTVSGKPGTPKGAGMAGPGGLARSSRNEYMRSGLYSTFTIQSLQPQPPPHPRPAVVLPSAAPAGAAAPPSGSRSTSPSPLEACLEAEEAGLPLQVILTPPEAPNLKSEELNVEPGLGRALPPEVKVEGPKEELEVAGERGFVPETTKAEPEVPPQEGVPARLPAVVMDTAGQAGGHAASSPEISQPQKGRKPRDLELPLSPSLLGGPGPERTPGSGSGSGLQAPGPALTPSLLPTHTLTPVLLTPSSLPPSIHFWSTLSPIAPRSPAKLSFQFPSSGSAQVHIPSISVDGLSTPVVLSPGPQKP
Summary of the method: as §1

GABPA = target: T3, GABPA (Homo sapiens, UniProt Q06546 1-454); settings: protein: recombinant; tags: N-terminal GST; dsDNA, one strand shown
T3 sequence: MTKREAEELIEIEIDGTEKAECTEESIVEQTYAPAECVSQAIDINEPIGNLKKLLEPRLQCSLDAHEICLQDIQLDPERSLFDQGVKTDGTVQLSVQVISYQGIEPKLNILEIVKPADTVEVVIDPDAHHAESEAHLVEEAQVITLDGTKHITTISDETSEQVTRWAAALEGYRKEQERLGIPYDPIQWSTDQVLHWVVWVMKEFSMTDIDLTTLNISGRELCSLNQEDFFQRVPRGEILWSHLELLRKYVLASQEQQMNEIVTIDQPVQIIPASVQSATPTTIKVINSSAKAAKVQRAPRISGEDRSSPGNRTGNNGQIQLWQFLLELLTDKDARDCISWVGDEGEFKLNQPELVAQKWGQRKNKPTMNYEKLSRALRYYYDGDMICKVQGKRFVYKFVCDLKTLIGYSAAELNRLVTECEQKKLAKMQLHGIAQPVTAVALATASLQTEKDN
Summary of the method: as §1

ERG = target: T4, ERG (Homo sapiens, UniProt P11308 1-479); settings: protein: recombinant; tags: N-terminal GST; dsDNA, one strand shown
T4 sequence: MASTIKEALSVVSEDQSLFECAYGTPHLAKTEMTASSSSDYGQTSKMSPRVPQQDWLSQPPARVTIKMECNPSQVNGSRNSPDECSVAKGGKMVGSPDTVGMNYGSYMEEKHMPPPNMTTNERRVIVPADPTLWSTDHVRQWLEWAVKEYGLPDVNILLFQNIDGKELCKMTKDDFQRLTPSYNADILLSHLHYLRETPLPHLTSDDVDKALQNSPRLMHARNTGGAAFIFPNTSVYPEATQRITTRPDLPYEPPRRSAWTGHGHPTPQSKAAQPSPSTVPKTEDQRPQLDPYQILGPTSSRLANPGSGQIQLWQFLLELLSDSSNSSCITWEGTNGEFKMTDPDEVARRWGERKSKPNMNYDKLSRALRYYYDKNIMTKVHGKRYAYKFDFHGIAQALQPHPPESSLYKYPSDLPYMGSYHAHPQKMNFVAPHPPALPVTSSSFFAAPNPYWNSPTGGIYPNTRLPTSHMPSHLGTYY
Summary of the method: as §1

ELF1 = ELF1 (Homo sapiens, UniProt P32519 1-619); settings: protein: recombinant; tags: N-terminal GST; dsDNA, one strand shown
Sequence of ELF1 (P32519 whole entry): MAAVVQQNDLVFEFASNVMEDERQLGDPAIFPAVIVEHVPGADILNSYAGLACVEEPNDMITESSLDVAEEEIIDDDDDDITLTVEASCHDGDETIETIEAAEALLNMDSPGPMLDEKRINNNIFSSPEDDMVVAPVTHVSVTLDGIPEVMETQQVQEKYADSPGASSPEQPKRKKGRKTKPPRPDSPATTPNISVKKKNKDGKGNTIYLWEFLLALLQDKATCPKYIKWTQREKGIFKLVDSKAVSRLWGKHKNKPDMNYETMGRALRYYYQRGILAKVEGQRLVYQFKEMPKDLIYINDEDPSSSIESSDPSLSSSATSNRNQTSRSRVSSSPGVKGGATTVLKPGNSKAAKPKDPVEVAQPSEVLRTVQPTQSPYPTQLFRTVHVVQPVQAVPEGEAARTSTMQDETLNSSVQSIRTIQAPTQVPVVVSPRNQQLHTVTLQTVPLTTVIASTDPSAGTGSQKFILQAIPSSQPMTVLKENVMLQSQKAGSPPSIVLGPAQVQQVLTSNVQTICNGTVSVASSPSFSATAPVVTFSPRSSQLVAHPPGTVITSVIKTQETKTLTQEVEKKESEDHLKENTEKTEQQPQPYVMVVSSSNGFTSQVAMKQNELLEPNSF
Summary of the method: as §1

EHF = target: T5, EHF (Homo sapiens, UniProt Q9NZC4 1-300); settings: protein: recombinant; tags: N-terminal GST; dsDNA, one strand shown
T5 sequence: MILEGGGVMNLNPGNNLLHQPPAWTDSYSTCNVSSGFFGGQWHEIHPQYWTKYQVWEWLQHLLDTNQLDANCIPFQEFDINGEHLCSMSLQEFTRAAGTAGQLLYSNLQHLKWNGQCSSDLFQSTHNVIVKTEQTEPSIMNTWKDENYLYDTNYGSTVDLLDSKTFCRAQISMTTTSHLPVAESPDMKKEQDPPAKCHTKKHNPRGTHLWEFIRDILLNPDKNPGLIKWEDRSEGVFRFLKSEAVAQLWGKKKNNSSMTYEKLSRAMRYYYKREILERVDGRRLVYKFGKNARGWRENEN
Summary of the method: as §1

SPI1 = SPI1 (Homo sapiens, UniProt P17947 1-270); settings: protein: recombinant; tags: N-terminal GST; dsDNA, one strand shown
Summary of the method: as §1

SPIB = SPIB (Homo sapiens, UniProt Q01892 1-262); settings: protein: recombinant; tags: N-terminal GST; dsDNA, one strand shown
Sequence of SPIB (Q01892 whole entry): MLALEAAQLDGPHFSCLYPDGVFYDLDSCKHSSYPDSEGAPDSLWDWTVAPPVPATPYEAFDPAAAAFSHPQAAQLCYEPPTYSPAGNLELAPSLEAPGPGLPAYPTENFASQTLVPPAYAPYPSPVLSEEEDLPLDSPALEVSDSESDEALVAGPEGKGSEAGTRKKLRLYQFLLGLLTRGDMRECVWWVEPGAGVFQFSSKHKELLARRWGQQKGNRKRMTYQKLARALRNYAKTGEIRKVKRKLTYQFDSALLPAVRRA
Summary of the method: as §1

ELK3 = target: T6, ELK3 (Homo sapiens, UniProt P41970 1-407); settings: protein: recombinant; tags: N-terminal GST; dsDNA, one strand shown
T6 sequence: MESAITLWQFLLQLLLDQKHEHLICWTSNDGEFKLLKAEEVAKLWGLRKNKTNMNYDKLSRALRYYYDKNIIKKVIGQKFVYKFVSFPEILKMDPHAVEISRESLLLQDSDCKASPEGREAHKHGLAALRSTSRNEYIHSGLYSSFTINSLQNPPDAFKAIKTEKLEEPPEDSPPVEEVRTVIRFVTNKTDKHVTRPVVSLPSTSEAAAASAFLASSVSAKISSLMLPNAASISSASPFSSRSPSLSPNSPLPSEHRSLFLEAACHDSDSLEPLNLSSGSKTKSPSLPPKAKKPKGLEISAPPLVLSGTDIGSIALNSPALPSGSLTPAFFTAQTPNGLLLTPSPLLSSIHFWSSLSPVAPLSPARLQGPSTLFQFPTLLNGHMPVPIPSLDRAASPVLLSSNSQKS
Summary of the method: as §1

FEV = target: T7, FEV (Homo sapiens, UniProt Q99581 1-238); settings: protein: recombinant; tags: N-terminal GST; dsDNA, one strand shown
T7 sequence: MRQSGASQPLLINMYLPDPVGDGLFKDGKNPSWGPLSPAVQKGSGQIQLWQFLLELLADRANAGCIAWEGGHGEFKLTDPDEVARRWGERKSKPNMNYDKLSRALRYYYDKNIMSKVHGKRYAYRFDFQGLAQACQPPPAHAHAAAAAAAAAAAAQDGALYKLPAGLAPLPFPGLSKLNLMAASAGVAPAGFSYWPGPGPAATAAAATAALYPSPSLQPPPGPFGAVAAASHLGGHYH
Summary of the method: as §1

ETV5 = ETV5 (Homo sapiens, UniProt P41161 1-510); settings: protein: recombinant; tags: N-terminal GST; dsDNA, one strand shown
Sequence of ETV5 (P41161 whole entry): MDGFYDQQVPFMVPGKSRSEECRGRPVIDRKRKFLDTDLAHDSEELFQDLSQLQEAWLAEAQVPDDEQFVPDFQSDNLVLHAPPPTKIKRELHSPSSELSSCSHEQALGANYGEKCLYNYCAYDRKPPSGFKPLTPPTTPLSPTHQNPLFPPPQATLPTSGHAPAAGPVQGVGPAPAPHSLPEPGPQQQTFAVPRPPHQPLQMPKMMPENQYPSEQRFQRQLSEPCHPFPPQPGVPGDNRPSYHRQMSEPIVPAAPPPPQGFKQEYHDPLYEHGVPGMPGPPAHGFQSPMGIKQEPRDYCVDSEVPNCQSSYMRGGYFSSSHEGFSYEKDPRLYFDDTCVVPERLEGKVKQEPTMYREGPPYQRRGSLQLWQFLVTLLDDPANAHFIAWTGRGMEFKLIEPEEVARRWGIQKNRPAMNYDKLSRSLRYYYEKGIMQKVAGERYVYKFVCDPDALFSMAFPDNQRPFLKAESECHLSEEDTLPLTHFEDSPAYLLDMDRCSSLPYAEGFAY
Summary of the method: as §1

HSF1 = HSF1 (Homo sapiens, UniProt Q00613 1-529); settings: protein: recombinant; tags: N-terminal GST; chain copies: 3; dsDNA, one strand shown
Sequence of HSF1 (Q00613 whole entry): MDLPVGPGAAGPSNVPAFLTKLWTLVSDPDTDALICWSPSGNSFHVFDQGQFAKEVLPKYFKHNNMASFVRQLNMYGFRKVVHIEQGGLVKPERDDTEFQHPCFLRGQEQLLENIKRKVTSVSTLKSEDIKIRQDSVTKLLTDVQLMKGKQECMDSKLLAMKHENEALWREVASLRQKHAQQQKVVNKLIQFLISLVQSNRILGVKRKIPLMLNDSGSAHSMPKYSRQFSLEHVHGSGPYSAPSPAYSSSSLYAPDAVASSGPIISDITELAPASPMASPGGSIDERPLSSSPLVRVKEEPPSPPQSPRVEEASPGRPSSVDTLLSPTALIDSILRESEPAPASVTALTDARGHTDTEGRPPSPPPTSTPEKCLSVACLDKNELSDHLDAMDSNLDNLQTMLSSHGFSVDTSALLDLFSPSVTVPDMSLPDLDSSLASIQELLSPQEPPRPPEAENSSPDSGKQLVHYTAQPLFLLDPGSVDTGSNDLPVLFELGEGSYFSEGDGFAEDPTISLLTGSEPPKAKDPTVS
Summary of the method: as §1

SPIC = target: T8, SPIC (Homo sapiens, UniProt Q8N5J4 1-248); settings: protein: recombinant; tags: N-terminal GST; dsDNA, one strand shown
T8 sequence: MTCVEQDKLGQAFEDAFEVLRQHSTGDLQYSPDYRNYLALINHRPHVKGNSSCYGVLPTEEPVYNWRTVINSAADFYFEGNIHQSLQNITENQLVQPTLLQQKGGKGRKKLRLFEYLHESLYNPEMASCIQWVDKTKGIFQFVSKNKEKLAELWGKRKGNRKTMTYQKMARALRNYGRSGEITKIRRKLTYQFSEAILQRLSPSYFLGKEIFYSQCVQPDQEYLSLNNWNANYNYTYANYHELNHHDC
Summary of the method: as §1

ELF4 = ELF4 (Homo sapiens, UniProt Q99607 1-663); settings: protein: recombinant; tags: N-terminal GST; dsDNA, one strand shown
Sequence of ELF4 (Q99607 whole entry): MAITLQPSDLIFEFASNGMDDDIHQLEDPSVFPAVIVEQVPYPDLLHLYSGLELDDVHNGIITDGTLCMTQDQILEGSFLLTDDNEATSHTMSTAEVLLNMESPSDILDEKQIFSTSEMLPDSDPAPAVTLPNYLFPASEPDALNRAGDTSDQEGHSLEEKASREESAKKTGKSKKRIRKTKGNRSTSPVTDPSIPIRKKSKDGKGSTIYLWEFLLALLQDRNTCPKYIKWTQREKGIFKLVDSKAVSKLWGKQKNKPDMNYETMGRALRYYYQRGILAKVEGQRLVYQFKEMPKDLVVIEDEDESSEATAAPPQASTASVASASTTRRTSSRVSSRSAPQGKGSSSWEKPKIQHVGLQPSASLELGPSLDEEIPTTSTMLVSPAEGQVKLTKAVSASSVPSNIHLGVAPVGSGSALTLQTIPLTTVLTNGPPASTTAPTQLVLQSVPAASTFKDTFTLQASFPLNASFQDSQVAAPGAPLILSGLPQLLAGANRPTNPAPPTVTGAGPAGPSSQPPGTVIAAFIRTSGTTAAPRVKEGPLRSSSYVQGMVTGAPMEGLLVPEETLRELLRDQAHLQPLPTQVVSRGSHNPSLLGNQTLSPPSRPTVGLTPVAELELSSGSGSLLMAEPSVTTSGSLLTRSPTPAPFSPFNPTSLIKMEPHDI
Summary of the method: as §1

ELK4 = target: T9, ELK4 (Homo sapiens, UniProt P28324-2 1-405); settings: protein: recombinant; tags: N-terminal GST; dsDNA, one strand shown
T9 sequence: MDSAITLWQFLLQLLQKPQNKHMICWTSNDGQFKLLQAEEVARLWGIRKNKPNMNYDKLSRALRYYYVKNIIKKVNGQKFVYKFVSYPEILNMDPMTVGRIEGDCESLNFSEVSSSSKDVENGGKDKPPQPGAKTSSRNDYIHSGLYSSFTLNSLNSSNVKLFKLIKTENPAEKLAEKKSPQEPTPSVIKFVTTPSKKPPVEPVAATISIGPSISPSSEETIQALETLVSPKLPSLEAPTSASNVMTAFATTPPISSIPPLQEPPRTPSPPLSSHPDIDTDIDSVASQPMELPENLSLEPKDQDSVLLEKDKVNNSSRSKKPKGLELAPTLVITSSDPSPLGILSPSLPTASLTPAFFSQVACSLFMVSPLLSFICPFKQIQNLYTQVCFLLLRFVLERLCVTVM
Summary of the method: as §1

ETV2 = target: T10, ETV2 (Homo sapiens, UniProt O00321 1-342); settings: protein: recombinant; tags: N-terminal GST; dsDNA, one strand shown
T10 sequence: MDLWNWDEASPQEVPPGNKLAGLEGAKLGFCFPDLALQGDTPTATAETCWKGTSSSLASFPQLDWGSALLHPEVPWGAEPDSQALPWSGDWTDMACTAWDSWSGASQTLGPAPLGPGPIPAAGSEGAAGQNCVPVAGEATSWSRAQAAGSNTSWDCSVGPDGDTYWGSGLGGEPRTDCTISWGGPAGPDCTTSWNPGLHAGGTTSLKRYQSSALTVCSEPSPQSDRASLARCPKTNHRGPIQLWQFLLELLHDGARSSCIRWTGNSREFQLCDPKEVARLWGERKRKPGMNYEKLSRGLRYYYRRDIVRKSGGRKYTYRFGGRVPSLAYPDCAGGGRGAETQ
Summary of the method: as §1

ELF3 = target: T11, ELF3 (Homo sapiens, UniProt P78545 1-371); settings: protein: recombinant; tags: N-terminal GST; dsDNA, one strand shown
T11 sequence: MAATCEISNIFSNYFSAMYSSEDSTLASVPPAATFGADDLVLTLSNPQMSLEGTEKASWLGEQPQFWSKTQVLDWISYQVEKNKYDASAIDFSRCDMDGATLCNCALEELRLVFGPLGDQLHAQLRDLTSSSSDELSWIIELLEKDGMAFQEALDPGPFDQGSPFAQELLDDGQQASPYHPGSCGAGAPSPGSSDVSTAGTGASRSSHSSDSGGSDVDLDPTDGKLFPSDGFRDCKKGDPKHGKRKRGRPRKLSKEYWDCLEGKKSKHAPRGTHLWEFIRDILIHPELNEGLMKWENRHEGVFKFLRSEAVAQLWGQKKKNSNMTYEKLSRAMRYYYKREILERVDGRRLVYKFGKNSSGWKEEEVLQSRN
Summary of the method: as §1

ETV1 = ETV1 (Homo sapiens, UniProt P50549 1-477); settings: protein: recombinant; tags: N-terminal GST; dsDNA, one strand shown
Sequence of ETV1 (P50549 whole entry): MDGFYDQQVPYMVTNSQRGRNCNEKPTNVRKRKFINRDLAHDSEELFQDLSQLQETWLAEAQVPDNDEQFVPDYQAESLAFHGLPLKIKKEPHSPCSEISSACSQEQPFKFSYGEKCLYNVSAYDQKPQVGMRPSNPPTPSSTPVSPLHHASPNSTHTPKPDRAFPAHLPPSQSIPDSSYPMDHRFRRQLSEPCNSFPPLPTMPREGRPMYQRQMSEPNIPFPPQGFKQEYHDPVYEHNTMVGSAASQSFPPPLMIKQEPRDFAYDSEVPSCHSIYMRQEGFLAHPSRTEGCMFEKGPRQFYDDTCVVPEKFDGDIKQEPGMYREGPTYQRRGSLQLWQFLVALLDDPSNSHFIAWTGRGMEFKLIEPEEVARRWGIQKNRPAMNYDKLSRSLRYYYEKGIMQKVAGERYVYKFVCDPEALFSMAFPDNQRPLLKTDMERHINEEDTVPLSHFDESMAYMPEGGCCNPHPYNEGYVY
Summary of the method: as §1

TGTTCA
binding signal (FLI1): 1.11 fold enrichment (6-mer frequency, TF over GST control)
binding signal (ELK1): 1.31 fold enrichment (6-mer frequency, TF over GST control)
binding signal (GABPA): 1.21 fold enrichment (6-mer frequency, TF over GST control)
binding signal (ERG): 1.19 fold enrichment (6-mer frequency, TF over GST control)
binding signal (ELF1): 1.18 fold enrichment (6-mer frequency, TF over GST control)
binding signal (EHF): 1.23 fold enrichment (6-mer frequency, TF over GST control)
binding signal (SPI1): 1.3 fold enrichment (6-mer frequency, TF over GST control)
binding signal (SPIB): 1.17 fold enrichment (6-mer frequency, TF over GST control)
binding signal (ELK3): 1.37 fold enrichment (6-mer frequency, TF over GST control)
binding signal (FEV): 1.19 fold enrichment (6-mer frequency, TF over GST control)
binding signal (ETV5): 1.18 fold enrichment (6-mer frequency, TF over GST control)
binding signal (HSF1): 1.09 fold enrichment (6-mer frequency, TF over GST control)
binding signal (SPIC): 1.17 fold enrichment (6-mer frequency, TF over GST control)
binding signal (ELF4): 1.21 fold enrichment (6-mer frequency, TF over GST control)
binding signal (ELK4): 1.28 fold enrichment (6-mer frequency, TF over GST control)
binding signal (ETV2): 1.07 fold enrichment (6-mer frequency, TF over GST control)
binding signal (ELF3): 1.22 fold enrichment (6-mer frequency, TF over GST control)
binding signal (ETV1): 1.21 fold enrichment (6-mer frequency, TF over GST control)
